# Bioassay records as filed in PubChem.
# IL1B secr inh: blocks inflammasome-driven IL-1 beta release; 360,000 compounds, 4.7% hits; THP-1 LPS/ATP IL-1B secretion, AlphaLISA, 16 h; hits give low values; AID 743279; activity change, % at 57.5 µM; in the data active means activity change below about -50%; inconclusive means mostly about -30% to -49%
#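 THP-1 cells pretreated 1 hr with compounds (up to 57.5 uM final), then stimulated with LPS (250 ng/mL final) plus ATP (1.25 mM final); secreted IL-1B measured by AlphaLISA after 16 hr, decreased signal indicating inhibition.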
# HT1080 IDH1KD tx: toxicity to HT-1080 IDH1 knockdown cells (counter line). HT-1080 IDH1 knockdown viability, ATP luminescence, 48 h. Potency, µM (series often up to 46.1 µM), most hits filed as cytotoxic. 360,000 compounds, 2% hits. AID 686971
#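 Luminescent ATP read-out (CellTiter-Glo, 10 min at room temperature) after 48 h compound exposure at 37 °C gave viability of IDH1-knockdown HT-1080 cells. Activity was normalised to DMSO and cell-free wells, then fitted as concentration-response curves.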
# 12-LOX inh: blocks human arachidonate 12S-lipoxygenase. purified 12hLO, xylenol orange hydroperoxide absorbance. Potency, µM (series often up to 108 µM), most hits filed as inhibitors. P18054. 580,000 compounds, 1.1% hits. AID 1671190
# Target sequence (P18054 whole entry, looked up): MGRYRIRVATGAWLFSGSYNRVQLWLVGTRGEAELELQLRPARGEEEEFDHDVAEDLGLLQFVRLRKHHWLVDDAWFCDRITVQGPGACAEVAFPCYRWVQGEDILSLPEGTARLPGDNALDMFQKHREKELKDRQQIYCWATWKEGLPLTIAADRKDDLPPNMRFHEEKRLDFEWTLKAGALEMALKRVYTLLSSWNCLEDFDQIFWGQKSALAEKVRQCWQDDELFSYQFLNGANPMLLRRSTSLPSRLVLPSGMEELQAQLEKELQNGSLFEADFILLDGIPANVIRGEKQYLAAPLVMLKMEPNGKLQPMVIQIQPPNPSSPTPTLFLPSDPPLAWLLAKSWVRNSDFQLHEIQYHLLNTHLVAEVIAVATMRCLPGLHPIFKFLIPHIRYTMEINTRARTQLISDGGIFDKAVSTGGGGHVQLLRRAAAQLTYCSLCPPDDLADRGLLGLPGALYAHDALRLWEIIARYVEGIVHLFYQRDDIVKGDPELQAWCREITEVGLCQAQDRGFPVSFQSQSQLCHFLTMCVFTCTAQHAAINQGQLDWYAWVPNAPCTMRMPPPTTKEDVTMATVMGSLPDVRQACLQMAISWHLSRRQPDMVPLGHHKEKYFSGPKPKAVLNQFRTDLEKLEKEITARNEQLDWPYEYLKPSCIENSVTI
#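 Purified human 12hLO at 150 nM in 25 mM Hepes, 0.01% Triton X-100, pH 7.0, preincubated 15 min at room temperature with compound. Reaction started with 40 uM arachidonic acid, 30 min at room temperature. Hydroperoxide measured by Fe-xylenol orange, 573/405 nm absorbance ratio.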
# TDP1 cell noCPT: qHTS for Inhibitors of human tyrosyl-DNA phosphodiesterase 1 (TDP1): qHTS in cells in absence of CPT; DT40 Tdp1-/- hTDP1 cells, no CPT, ATP luminescence, 48 h; Potency, µM (top dose mostly 46.2 µM), actives largely listed as inhibitors; 420,000 compounds, 15% hits; further: nearly all actives have a fitted effect of over 55% in size
#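 A cellular qHTS used chicken DT40 cells lacking endogenous Tdp1 but carrying stably transfected human TDP1. Compounds were applied without camptothecin, and cell growth kinetics were judged by ATP-dependent luminescence after ≥48 hr.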
# HT1080NT lethal: kills 2HG-producing HT-1080-NT fibrosarcoma cells; HT-1080-NT fibrosarcoma viability, CellTiter-Glo ATP luminescence, 48 h; Potency, µM (doses to about 46.1 µM), most hits filed as cytotoxic; 360,000 compounds, 1.6% hits; AID 686970;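 further: NT is the 2HG producing partner of a matched IDH1 knockdown line; nearly all actives have a fitted effect of over 55% in size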
#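 Fibrosarcoma NT cells, 750 per well in 5% FBS RPMI, were exposed to compound for 48 hours. Viability: CellTiter-Glo luminescence.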
# DT40 TDP1 CPT: DT40-hTDP1 cell growth loss with CPT | chicken DT40 Tdp1-/-;hTDP1 cells + 20 nM CPT, ATP luminescence, 48 h | Potency, µM (highest dose often 46.2 µM), most hits filed as inhibitors | 420,000 compounds, 12% hits; further: nearly all actives have a fitted effect of over 55% in size
#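 Cell growth measured by CellTiter-Glo luminescence after a minimum 48 h, 37 C compound exposure with 20 nM CPT in Tdp1-knockout DT40 cells stably expressing hTDP1, seeded 400/well; qHTS titration format.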
# Numbers stand for hits; - = inactive; ? = inconclusive; . = not tested or not shown; ! = not confirmed by another sample; [ ] = another dose, or the depositor's remark. Many of the other results were omitted from the sample, so hits are more common in it than they were. Unless noted, the call rests on the fitted dose curve; in most records, active means well fitted curve in the direction sought with a large enough effect; inconclusive means small, poorly fitted or top-dose-only effect, or another doubt; inactive means no such curve, though single readings can be large; an effect the other way counts as inactive or inconclusive.
SMILES,IL1B secr inh,HT1080 IDH1KD tx,12-LOX inh,TDP1 cell noCPT,HT1080NT lethal,DT40 TDP1 CPT
Cc1ccc(C(C)C)c(OCCCCN2CCNCC2)c1,-58.5,-,?,16.4µM,-,14.6µM
CCCc1c(C(=O)OCC)[nH]c2c1C(=O)CC(c1ccc(F)cc1)C2 (stereo unspecified),.,.,-,.,.,.
CCONC(=O)COc1ccc(C#N)cc1,.,.,-,.,.,.
CCN1CCN(C(=O)c2ccccc2N(Cc2ccccc2)S(=O)(=O)c2ccc(C)cc2)CC1,-68,-,-,16µM,-,?
Cc1ccc2nc(N3CCC(C(=O)N4CCN(c5cccc(Cl)c5)CC4)CC3)[nH]c2c1,.,.,-,8.2µM,.,13µM
CC(C)(C(=O)NCCc1cccs1)c1ccccc1,.,.,-,.,.,.
C=C(CN(C)C)C(=O)c1ccc(OC2OC(COC(C)=O)C(OC(C)=O)C(OC(C)=O)C2OC(C)=O)cc1 (stereo unspecified),-101,4.6µM,?,0.58µM,?,0.46µM
N#Cc1ccc(CN2CCC3(CC2)CCN(C(=O)c2cc(C(F)(F)F)cc(C(F)(F)F)c2)CC3)cc1,.,.,-,13µM,.,23.1µM
Oc1c(CN2CCOCC2)cc(CN2CCOCC2)c(O)c1O,-,-,-,?,-,18.4µM
CCn1cc(S(=O)(=O)N2CC(Oc3ccccc3-c3noc(C)n3)C2)cn1,.,.,-,.,.,.
CCCSc1nc(C)cc(C)c1S(=O)(=O)c1ccccc1C,-,-,-,7.3µM,-,16µM
COc1ccc(CCNCc2c(OC)ccc3ccccc23)cc1OC,?,?,?,?,?,16µM
Cn1c(=O)c2c(nc(N3CCN(c4ccccc4)CC3)n2CCCc2ccccc2)n(C)c1=O,-,-,-,6.5µM,-,8.2µM
COc1ccc(-c2noc([C@@H]3CCCN3C(=O)c3ccc(Cl)cc3OC)n2)cc1OC,.,.,-,.,.,.
CCOc1cc(OCC)cc(C(=O)NC(=S)Nc2cccc(C(F)(F)F)c2)c1,-,-,?,-,-,-
CC1(C)C2CCC1(C(=O)Nc1ccc(C(F)(F)F)cc1)c1nc(C#N)c(C#N)nc12 (stereo unspecified),.,.,-,.,.,.
COc1cc(-c2cc(NC(C)=O)c3ncc(-c4cc(OC)c(OC)c(OC)c4)n3c2)cc(OC)c1OC,-,13µM,-,7.3µM,23µM,8.2µM
N#C/C(=C\c1ccc(OCc2ccccc2)cc1)C(=O)Nc1ccc(C(=O)O)cc1,-,-,-,-,-,-
COc1ccc(/C=C2\C(=O)NC(=S)N2C(=O)c2ccc(C)cc2)cc1,-,-,?,15µM,-,?
O=C(NC(c1ccc(Cl)cc1)c1ccsc1)C1CCN(CCOc2ccc(Cl)cc2)CC1 (stereo unspecified),-68,?,32µM,?,?,?
CCOc1cc2c(C#N)c(N3CCNCC3)nc(N)c2c(N)n1,-,-,-,-,-,-
Cc1ccc(S(=O)(=O)NCCc2csc(-c3ccc(Cl)cc3)n2)cc1,.,.,?,12µM,.,12µM
COC(=O)CC1C(=O)NCCN1C(=O)c1ccccc1-c1ncc[nH]1 (stereo unspecified),.,.,-,.,.,.
Cc1ccc(S(=O)(=O)N(CC(=O)NCCSc2ccc(Cl)cc2)c2cccc(Cl)c2)cc1,.,.,-,20.6µM,.,?
CCc1nc2c(OCc3cccc(Cl)c3)cccn2c1N(C)C(=O)CC(C)C,-,?,-,20.6µM,?,?
CCCCCN1C2=NCCN2c2ccccc21,-,-,-,16.4µM,-,29.1µM
Nc1cccc(OCCCc2ccccc2)c1,.,.,-,.,.,.
Cc1ccc(CNC(=O)CCC(=O)n2ncc3cc(C)ccc32)cc1,-,-,-,-,-,-
CCCn1c(C)cc(C(=O)COC(=O)c2ccc(Cl)c(S(=O)(=O)N3CCCC3)c2)c1C,-,-,-,14.6µM,-,23.1µM
